In the library only some 6% were active in any assay of this set; here they are far more common.
D1 ag – Allosteric Agonists of the Human D1 Dopamine Receptor: qHTS; 360,000 tested, 1% active; activation, % at 2 µM; HEK293 T-REx D1 cells, calcium flux, agonist mode; in the data active means activation above about 30%; further: 0% is about no effect
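Tetracycline-induced HEK293 TREx D1 cells, force-coupled to calcium signalling, were dye-loaded with a no-wash calcium kit. Compound was pin-added after a 10 s baseline. Fluorescence was read kinetically at 1 cycle/s for 180 s, with calcium rises flagged as agonism.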
D3 ag – qHTS of D3 Dopamine Receptor Agonist: qHTS | D(3) dopamine receptor (Homo sapiens), P35462 | D3R DiscoveRx beta-arrestin cells, luminescence, 90 min | max activation, % | 410,000 tested, 0.58% active | AID 652048, 2013; in the data active means max activation above about 30%; further: 0% is about no effect
Target sequence (P35462 whole entry, looked up): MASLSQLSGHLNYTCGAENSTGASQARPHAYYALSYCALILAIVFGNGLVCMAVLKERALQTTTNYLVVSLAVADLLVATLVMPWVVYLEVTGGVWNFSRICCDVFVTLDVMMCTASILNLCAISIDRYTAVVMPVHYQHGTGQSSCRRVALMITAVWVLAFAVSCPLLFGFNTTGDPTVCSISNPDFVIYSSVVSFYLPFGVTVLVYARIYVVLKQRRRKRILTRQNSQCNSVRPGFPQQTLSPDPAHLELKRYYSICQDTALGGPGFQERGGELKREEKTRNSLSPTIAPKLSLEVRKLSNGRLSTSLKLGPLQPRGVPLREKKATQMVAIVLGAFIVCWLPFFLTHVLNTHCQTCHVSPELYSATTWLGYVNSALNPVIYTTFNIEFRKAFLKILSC
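Agonist-mode cell screen: cells plated at 1500/well and incubated overnight at 37 °C, then exposed to library compounds for 90 min at 37 °C. Detection reagent was added for 30–60 min at room temperature, and luminescence was read.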
D1 antag – Antagonist of Human D 1 Dopamine Receptor: qHTS; activity change, negative = inhibition, % at 10 µM; 360,000 tested, 3.2% active; HEK293 TREx D1 cells, calcium flux, dopamine EC80; stronger effect = lower value; D(1A) dopamine receptor (Homo sapiens), P21728; AID 504652, 2011; in the data active means activity change below about -30%; further: on the % scale 0 is the no-effect control and ±100 the full control effect
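Calcium flux readout: force-coupled, inducible Hek293 Trex D1 line, cells induced overnight at 30 C with tetracycline, dye-loaded 30–90 min at RT. Antagonism scored against EC80 dopamine challenge given 180 s after compound.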
D3 antag – qHTS of D3 Dopamine Receptor Antagonist: qHTS | D3R cells, DiscoveRx beta-arrestin luminescence, antagonist mode; stronger effect = lower value | D(3) dopamine receptor (Homo sapiens), P35462 | max response, negative = inhibition, % | 360,000 tested, 2.5% active; in the data active means max response below about -50%; inconclusive means no clear call, values can overlap the other calls; further: on the % scale 0 is the no-effect control and ±100 the full control effect
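Cells expressing the human receptor were seeded at 1500 cells/well, incubated overnight at 37 degrees C in 5% CO2, then exposed to library compounds with dopamine controls for 90 minutes at 37 degrees C before luminescent detection.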
D1 PAM – Potentiators of Human D1 Dopamine Receptor: qHTS | 360,000 tested, 0.036% active | D(1A) dopamine receptor (Homo sapiens), P21728 | potentiation, % at 10 µM | HEK293 TREx D1 cells, calcium flux, dopamine EC20 potentiation | AID 504651, 2011; in the data active means potentiation above about 30%; further: 0% is about no effect
Numbers without * were called inactive; ? = inconclusive; · = no result given; ! = not confirmed by another sample.

SMILES	D1 ag	D3 ag	D1 antag	D3 antag	D1 PAM
CCOC(=O)c1sc2ncn(CC(=O)Nc3ccc(OCC)cc3)c(=O)c2c1C	0	1	1	·	1
Cc1cccc(C(=O)NC(=S)Nc2ccccc2C(=O)O)c1	1	-4	2	-2	10
CC(C)=CCC[C@H](C)C[C@@H]1Cc2[nH]c(=S)[nH]c(=O)c2[C@@H](c2ccc(F)cc2)O1	·	-3	·	-55*	·
CC1CC(C)CN(c2oc(-c3ccco3)nc2C#N)C1 (stereo not drawn)	1	-2	-46*	1	4
CN1C(=O)c2cccc3c(S(=O)(=O)N4CCCC4C(=O)O)ccc1c23 (stereo not drawn)	3	2	-38*	-6	14
COC(=O)c1c(/N=C/N(C)C)sc2c1CCN(c1ncc(C(F)(F)F)cc1Cl)C2	23	7	-31*	9	-14
COc1cc(F)ccc1-c1cc(C(=O)NCc2cccc(Cl)c2)[nH]n1	·	-10	·	?	·
COc1ccc(-c2nc(CSCC(=O)NCCc3ccc(OC)c(OC)c3)c(C)o2)cc1	2	-8	10	·	1
Cc1ccccc1CN1C(=O)CN(S(C)(=O)=O)CC1(C)C(=O)Nc1ccc2c(c1)OCCO2 (stereo not drawn)	·	5	·	8	·
COc1cc2c(C(=O)NCCCN3CCN(c4cccc(Cl)c4)CC3)cn(C)c(=O)c2cc1OC	-1	31*	10	-56*	-5
CC[N+](C)(C)CC/C=C1/c2ccccc2Sc2ccc(Cl)cc21	0	-10	-17	-8	-3
CCC(C)NCCOCCSc1ccc(Cl)cc1 (stereo not drawn)	7	-10	2	-78*	-9
O=C(CCC(=O)NNC(=O)COc1ccc(Br)cc1)NCc1ccccc1	0	-7	-34*	-3	-1
CCOC(=O)N1C/C(=C\c2ccccc2)C(=O)/C(=C/c2ccccc2)C1	10	-3	-16	-52*	-4
COc1ccc(NC(=O)C2COc3ccccc3C2)cc1Cl (stereo not drawn)	5	5	-5	·	-2
Cc1ccc(N2CCN(C(=O)C3CCCN(c4ncnc5c4nc4n5CCCCC4)C3)CC2)c(C)c1 (stereo not drawn)	10	1	-11	25	3
CCOC(=O)c1ccc(NC(=O)CN(C)S(=O)(=O)c2ccc(OC)cc2)cc1	2	-1	-16	13	0
CC(C)Nc1nc(NC(C)(C)C)nc(Oc2ccc(=O)n(C)n2)n1	47*	-4	14	3	0
O=C(c1ccco1)N1CCN(Cc2nnc(-c3cccc(Cl)c3)o2)CC1	2	37*	5	-7	-3
CC1(Oc2cccc(F)c2)CCN(Cc2ccc3ccccc3c2)C1 (stereo not drawn)	·	-11	·	-117*	·
Cc1ccc(NC(=O)c2ccccc2NS(=O)(=O)c2ccc(Cl)s2)cc1S(=O)(=O)N1CCOCC1	34*	-5	-50*	-17	-6
CCCCNC(=O)C[C@@H]1C[C@@]2(C(=O)OCC)CCCC=C2N(Cc2ccco2)C1=O	·	-5	·	-21	·
CCOC(=O)c1cnc2ccc(OCC)cc2c1N1CCN(c2ccccc2OC)CC1	1	34*	8	69	5
Cc1ccnc(NS(=O)(=O)c2cc(-c3cc(C)no3)ccc2C)c1	0	12	16	·	-5
CC(=O)NC1C(Oc2cccc(C)c2)OC2COC(c3ccco3)OC2C1O (stereo not drawn)	1	-5	-39*	10	-1
SMILES	D1 ag	D3 ag	D1 antag	D3 antag	D1 PAM
Cc1ccc(NC(=O)C(Cc2ccccc2)NS(=O)(=O)c2ccc3c(c2)c(=O)n(C)c(=O)n3C)cc1 (stereo not drawn)	3	-11	-7	·	-4
Nc1sc2c(c1C(=O)NCCc1ccccc1)CCCC2	·	1	·	8	·
C=CCn1c(-c2cc(OC)cc(OC)c2)n[nH]c1=S	-1	-1	5	-59*	-4
N#CCC(=O)N/N=C/c1cc([N+](=O)[O-])ccc1N1CCCC1	2	-9	-8	-26	-2
CC1(C)CC(=O)C2=C(C1)OC(N)=C(C#N)C2c1cc2c(cc1[N+](=O)[O-])OCO2 (stereo not drawn)	1	-7	-33*	-25	-2
O=C(OCc1nc2ccccc2s1)c1cccc(S(=O)(=O)N2CCOCC2)c1	1	5	-2	-19	-6
Cc1c2cnn(-c3ccccc3)c(=O)c2c(C)n1CC(=O)Nc1ccccc1Br	0	1	26	·	-1
CC(=O)Nc1ccc(-c2ccnc3c2CC(C(=O)NCc2ccco2)O3)cc1 (stereo not drawn)	·	-5	·	-15	·
Cc1cccc(C)c1NC(=O)CN(c1c(C)cccc1C)S(C)(=O)=O	·	2	·	0	·
Cc1cccc(C[C@H](C(=O)O)N2C(=O)c3ccc(C(=O)O)cc3C2=O)c1	2	·	-32*	·	-4
CC(C)(C)c1ccccc1OCCOCCSc1ncccn1	-1	-3	-2	4	4
OC(Cc1cccc(Br)c1)c1ncc(-c2cccc(C(F)(F)F)c2)[nH]1 (stereo not drawn)	·	-2	·	-20	·
Cc1csc(SCC(=O)NC2CCS(=O)(=O)C2)n1 (stereo not drawn)	·	30*	·	-6	·
CC(C)CC(=O)Nc1nnc(SCC(=O)NC2CCCC2)s1	·	3	·	39	·
COC(=O)[C@H]1[C@H]2C[C@@H]3c4[nH]c5cc(OC)ccc5c4CCN3C[C@H]2C[C@@H](OC(=O)c2ccc(N)cc2)[C@@H]1OC	3	2	-66*	22	4
Cc1ccc(C(=O)NCCOc2cccc(C)c2)cc1	1	-11	-4	0	5
Cc1ccc(NC(=O)CN2CCOCC2)cc1	2	3	17	0	0
Nn1c(SCC(=O)N2CCc3ccccc3C2)nnc1-c1cccs1	0	-6	20	-19	-1
CC1=CC(C)C(=O)N(C)C(C)=C1 (stereo not drawn)	·	1	·	-27	·
Cc1ccc(S(=O)(=O)N2CCOCC2)cc1C(=O)OCCOc1cccc(Cl)c1	31*	11	-15	18	2
c1ccc(CN2CCN(c3ncccn3)CC2)cc1	-1	24	-11	-25	-9
COc1ccc(NC(=O)c2ccc(NC(=O)CN3CCN(c4ccccc4O)CC3)cc2)cc1	·	-2	·	-14	·
Cc1ccc(S(=O)(=O)N2CCCC2)cc1C(=O)Nc1ccc(-n2cnnn2)cc1	5	21	-31*	-12	-10
CN(Cc1ccc(F)cc1)S(=O)(=O)c1nnc(NC(=O)c2ccccc2Br)s1	11	1	-45*!	5	-7

High-throughput results (PubChem)
